# Experimental data taken from the supplement of paper PMC7156485.
# Values joined by “and” are separate entries in the source; they are usually repeats but may differ in a detail not shown here. Identical values can stand only once. ± gives the standard deviation of the averaged measurements.
# Tests used:
# Conditions in all cases: concentration: 10 µM; 24 h
# HCC1569 [1] = assay: cell number relative to DMSO (% of DMSO); higher = more cells (less growth inhibition / toxicity)
# How it was run: (§1)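 After 24 h at 37 °C with compounds at 10 µM, in triplicate, HCC1569 and TDF cells were fixed with 3.7% formaldehyde. Immunostaining used a rabbit anti-H1.0 antibody and an AlexaFluor 647 secondary, with DAPI, and six fields per well were imaged at ×10. H1.0 nuclear intensity or cell number is presented as percent of the plate control, from the median of replicates, with HCC1569 values smoothed for positional effects.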
# TDF [2] = assay: as above
# How it was run: as §1
# TDF [3] = assay: H1.0 immunofluorescence intensity relative to DMSO (% of DMSO); higher = stronger H1.0 induction, active = 120 or more
# How it was run: as §1
# HCC1569 [4] = assay: H1.0 immunofluorescence intensity relative to DMSO (% of DMSO); higher = stronger H1.0 induction, active = 140 or more
# How it was run: as §1
# 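Throughout, for H1.0 immunofluorescence intensity relative to DMSO: TDF is a line of transformed human dermal fibroblasts of mesenchymal origin.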
# 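Throughout, for cell number relative to DMSO: TDF denotes transformed human dermal fibroblasts of mesenchymal origin.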
SMILES,cell number (HCC1569 [1]),cell number (TDF [2]),H1.0 immunofluorescence intensity (TDF [3]),H1.0 immunofluorescence intensity (HCC1569 [4])
CC1(CO)C(O)CCC2(C)C1CCC1CC3CC12CCC3(O)CO (stereo unspecified) [Aphidicolin],79.6,55.2,108 (inactive),95.2 (inactive)
COc1ccccc1N1CCNCC1.Cl [1-(2-Methoxyphenyl)piperazine hydrochloride],105,113,96.4 (inactive),98.8 (inactive)
CCN1CC2(COC)CCC(OC)C34C5CC6(O)C(OC)CC(OC(C)=O)(C5C6C(=O)c5ccc(OC)cc5)C(C(OC)C23)C14 (stereo unspecified) [Bulleyaconotine A],99,103,103 (inactive),88.8 (inactive)
CCCN1CCOC2c3cc(O)ccc3OCC21.Cl (racemic),104,91,88.1 (inactive),96.5 (inactive)
Cc1ccccc1-n1c(Cn2cnc3c(N)ncnc32)nc2cccc(C)c2c1=O,90.8,99.7,91.9 (inactive),102 (inactive)
OC1CN2CCCC(O)C2C1O (stereo unspecified) [Swainsonine],100,98.6,99.5 (inactive),95.8 (inactive)
Br.CCCN(CCC)C1CCc2cccc(O)c2C1 (stereo not drawn) [R-(+)-8-Hydroxy-DPAT hydrobromide],99.2,90.1,105 (inactive),96.5 (inactive)
C=CCN1CCC23c4c5ccc(O)c4OC2C(=NNC(=O)c2ccccc2)CCC3(O)C1C5 (stereo unspecified) [Naloxone benzoylhydrazone],99.7,118,101 (inactive),93.3 (inactive)
CC12CCC3C(CCC4=C(O)C(=O)CCC43C)C1CCC2=O (stereo unspecified) [Formestane],105,98.1,98.3 (inactive),111 (inactive)
"C[N+]1(C)CCc2cc3c(cc2C1C1OC(=O)c2c1ccc1c2OCO1)OCO3.[Br-] (single isomer, unassigned; (-)) [(-)-Bicuculline methbromide, 1(S), 9(R)]",101,104,94.2 (inactive),96.4 (inactive)
CCCCCCCCCCCCCC(=O)OC1C(C)C2(O)C(C=C(CO)CC3(O)C(=O)C(C)=CC32)C2C(C)(C)C12OC(C)=O (stereo unspecified) [Phorbol 12-myristate 13-acetate],99 ± 4.3,74.6 ± 8.8,125 (active),125 (inactive)
O=C1NC(=O)c2c1c1c3ccccc3n3c1c1c2c2ccccc2n1C1CCC3O1,77.9 and 77.4,74.9 and 76.9,105 (inactive) and 100 (inactive),126 (inactive) and 107 (inactive)
C=CCN1CCC23CCCCC2C1Cc1ccc(O)cc13.O=C(O)C(O)C(O)C(=O)O (stereo unspecified) [Levallorphan tartrate],99.1,118,90.1 (inactive),100 (inactive)
COC(=O)N1CCN(C(=O)Cc2ccc(Cl)c(Cl)c2)C(CN2CCCC2)C1.O=C(O)C=CC(=O)O (stereo unspecified),100,102,97.7 (inactive),95.7 (inactive)
CN(C)Cc1c[nH]c2ccccc12 [Gramine],96.9,99.3,94.1 (inactive),83 (inactive)
C[N+](C)(C)CC(=O)O.[Cl-] [Betaine hydrochloride],104,113,89.4 (inactive),82.7 (inactive)
CCCCC(C#N)(Cn1cncn1)c1ccc(Cl)cc1 (stereo unspecified) [Myclobutanil],104,92.6,102 (inactive),102 (inactive)
CC12CCC(O)CC1CCC1C2CCC2(C)C(c3ccc(=O)oc3)CCC12O (stereo unspecified) [Bufalin],52.7,45,114 (inactive),107 (inactive)
CN1CC(C(=O)NC2(C)OC3(O)C4CCCN4C(=O)C(Cc4ccccc4)N3C2=O)CC2c3cccc4[nH]cc(c34)CC21.CS(=O)(=O)O (stereo unspecified) [Dihydroergotamine mesylate],98.8,102,92.6 (inactive),105 (inactive)
NC(=S)NN=Cc1coc2ccccc2c1=O.[Cl][Cu][Cl],96.2,86,105 (inactive),100 (inactive)
Cc1ccc(S(=O)(=O)NC(CCCCN)C(=O)CCl)cc1.Cl [Na-p-Tosyl-L-lysine chloromethyl ketone hydrochloride],98.8,104,95.7 (inactive),101 (inactive)
Br.C=CCN1CCc2cccc3c2C1Cc1ccc(O)c(O)c1-3 (stereo not drawn) [R(-)-N-Allylnorapomorphine hydrobromide],84.8,85.6,104 (inactive),110 (inactive)
CC(NC(C)(C)C)C(=O)c1cccc(Cl)c1 (stereo unspecified) [Amfebutamone],96.8,108,97.2 (inactive),116 (inactive)
CC1CCC2C(C)C3C(CC4C5CC=C6CC(OC7OC(CO)C(O)C(OC8OC(CO)C(O)C(O)C8O)C7OC7OC(C)C(O)C(O)C7O)CCC6(C)C5CCC43C)N2C1 (racemic),103,101,97.4 (inactive),86 (inactive)
Cl.Cl.Oc1ccc2c3c1OC1c4[nH]c5c(c4CC4(O)C(C2)N(CC2CC2)CCC314)CC1(O)C2Cc3ccc(O)c4c3C1(CCN2CC1CC1)C5O4 (stereo unspecified) [nor-Binaltorphimine dihydrochloride],106,114,94.9 (inactive),89.7 (inactive)

SMILES,cell number (HCC1569 [1]),cell number (TDF [2]),H1.0 immunofluorescence intensity (TDF [3]),H1.0 immunofluorescence intensity (HCC1569 [4])
CCC(C)C1OC2(C=CC1C)CC1CC(CC=C(C)C(OC3CC(OC)C(OC4CC(OC)C(O)C(C)O4)C(C)O3)C(C)C=CC=C3COC4C(O)C(C)=CC(C(=O)O1)C34O)O2 (stereo unspecified) [Abamectin],101,94.4,101 (inactive),103 (inactive)
Cc1c(C(C)C2NCC(C)CC2O)ccc2c1CC1C2CC=C2CC(O)CCC21C (stereo unspecified) [Veratramine],96.7,88.6,104 (inactive),90.2 (inactive)
C[N+](C)(C)CCOC(=O)CBr.[Br-] [Bromoacetylcholine bromide],98.5,122,87.8 (inactive),85.7 (inactive)
O=C(O)CCCc1ccc(N(CCCl)CCCl)cc1 [Chlorambucil],86.2 ± 2.5,85.1 ± 7.6,97.1 (inactive),98.4 (inactive)
Cc1cc(C(=O)CN2CCCC2)c(C)n1-c1ccc(F)cc1,99,102,99.9 (inactive),94.1 (inactive)
CN1CC[C@@]2(C)c3cc(OC(=O)Nc4ccccc4)ccc3N(C)[C@@H]12,103,90.6,106 (inactive),102 (inactive)
NC(CP(=O)(O)O)C(=O)O (racemic),105,104,82.6 (inactive),91.4 (inactive)
c1cncc(C2CCCCN2)c1 (racemic),102,110,96 (inactive),84.1 (inactive)
Fc1cc(F)c2c(c1)C1C=CCC1C(c1cccnc1)N2 (stereo unspecified),69.8,52.7,126 (active),169 (active)
Cl.NCC(O)c1ccc(O)cc1 (racemic),99.3,106,93.6 (inactive),93.1 (inactive)
Br.COc1c2c(cc3c1OCO3)CCN(C)C2 [Hydrocotarnine HBr],102,107,104 (inactive),92.6 (inactive)
Cc1cc2c(C(C)C)c(O)c(O)c(C=O)c2c(O)c1-c1c(C)cc2c(C(C)C)c(O)c(O)c(C=O)c2c1O [Gossypol],80.6 ± 22,99.6 ± 5.5,92.2 (inactive),103 (inactive)
CCNC(=O)C[C@@H]1N=C(c2ccc(Cl)cc2)c2cc(OC)ccc2-n2c(C)nnc21,86.4,71.9,141 (active),198 (active)
"C[N+]1(C)C2CC(OC(=O)C(CO)c3ccccc3)CC1C1OC12.[Br-] (single isomer, unassigned; (-)) [(-)-Scopolamine methyl bromide]",104,98.8,95.7 (inactive),101 (inactive)
Cc1ncc(CNC(=O)N(CCCl)N=O)c(N)n1.Cl [Nimustine hydrochloride],97.8,64.7,104 (inactive),94.4 (inactive)
CCCCCCCCCCCCCCC(Br)C(=O)O (stereo unspecified) [2-bromohexadecanoic acid],109,107,91.6 (inactive),94.5 (inactive)
CCCN(CCC)C(=O)Cc1c(-c2ccc(Cl)cc2)nc2c(Cl)cc(Cl)cn12,103,105,102 (inactive),100 (inactive)
Cc1cc(O)c2c(=O)c3c(O)cc(O)c4c5c(O)cc(O)c6c(=O)c7c(O)cc(C)c8c1c2c(c34)c(c78)c65 [Hypericin],103 ± 2.1,100 ± 2.6,96.3 (inactive),94.4 (inactive)
Cc1sc2c(c1C)C(c1ccc(Cl)cc1)=N[C@@H](CC(N)=O)c1nnc(C)n1-2,79.2,67.9,141 (active),220 (active)
Br.CN1C2CC(OC(=O)C(CO)c3ccccc3)CC1C(O)C2 (stereo unspecified) [Anisodamine],104,102,101 (inactive),94.6 (inactive)
N#CC(C#N)=Cc1ccc([N+](=O)[O-])c(O)c1 [Tyrphostin AG 126],99.1,111,102 (inactive),103 (inactive)
CC12C(=O)OC(=O)C1(C)C1CCC2O1 (stereo unspecified) [Cantharidin],20.6 ± 2.2,10.9 ± 0.21,210 (active),187 (active)
COc1cc(C(=O)OC2CC3CCC(C2)N3C)ccc1O (stereo unspecified) [Fillalbin],101,93.9,98.2 (inactive),94.5 (inactive)
"CC12CCC3C(CCC4=C(O)C(=O)CCC43C)C1CCC2=O (stereo unspecified) [4-Androsten-4-ol-3,17-dione]",102,96.7,93.4 (inactive),89.7 (inactive)
